Screening data from PubChem BioAssay.
Only some compounds are listed: those with a hit (about 4.5% of all), similar ones and a draw of the others.
TIM10 inh: inhibits growth of TIM10 yeast strain; 1.4% of 330,000 active; S. cerevisiae TIM10 strain growth, BacTiter-Glo luminescence, 24 h; inhibition, % at 10 µM; AID 463195;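 active = inhibition of 40% or more at the single tested concentration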;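 also: wild-type TIM10 isogenic control strain grown at permissive 25 °C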
SKKanGAS inh: SKKanGAS growth inhibition | S. pyogenes SKKanGAS, kanamycin growth, BacTiter-Glo, 6 h | inhibition, % at 7.5 µM | 1.3% of 300,000 active | AID 1662;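 active = mean replicate score, as percent of positive control median, at least 50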;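 also: strain carries kanamycin resistance gene driven by streptokinase promoter and grows in 40 µg/ml kanamycin; loss of luminescence reflects streptokinase promoter inhibition or plain growth inhibition; 0% = median of DMSO wells and 100% = positive control at its reference dose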
PfHsp90 yeast 2: growth inhibition of yeast expressing Plasmodium Hsp90; 0.32% of 310,000 active; inhibition, % at 9.4 µM; AID 504621; S. cerevisiae expressing PfHsp90, BacTiter-Glo ATP, 48 h; yeast lacking PDR1 and PDR3 efflux regulators;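 active = every replicate shows inhibition above about 80%, whatever the replicate mean, limit read from the data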;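 also: 0% = DMSO neutral controls and 100% = 20 µM radicicol positive controls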
tim23-1 inh: tim23-1 yeast growth inhibition. 1.3% of 330,000 active. inhibition, % at 20 µM. S. cerevisiae tim23-1 growth, BacTiter-Glo luminescence, 24 h. AID 463212;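 active = growth inhibition of the mutant yeast at or above 50%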;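 also: temperature-sensitive mutant grown at 25 °C; plate controls were DMSO-treated mutant yeast for no effect and medium wells lacking yeast for full effect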
NLRP3 yeast inh: NALP3 inhibition in yeast | Yeast reconstituted NLRP3/ASC/caspase-1, beta-gal luminescence, 24 h | inhibition, % at 10 µM | 0.39% of 330,000 active;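 active = inhibition of 50% or more; inactive = inhibition below 50%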;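 also: plate controls were induced DMSO wells for no effect and uninduced yeast grown without galactose for full effect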
tim10-1 inh: tim10-1 yeast growth inhibition | 2.2% of 330,000 active | inhibition, % at 20 µM | S. cerevisiae tim10-1 ts strain growth, BacTiter-Glo, 24 h;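 active = inhibition of at least 40%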;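 also: mutant grown at 25 °C; 0% = DMSO wells with yeast and 100% = wells holding no yeast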
tim10-1 conf: confirmation of tim10-1 mutant yeast growth inhibitors; shares compounds with tim10-1 inh; S. cerevisiae tim10-1 ts strain growth, BacTiter-Glo, 24 h; inhibition, % at 20 µM; 56% of 7,400 active;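 active = inhibition of yeast growth at or above a set limit in either of two repeat tests at 20 µM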;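 also: tim10-1 mutant grown at permissive 25 °C to find synthetic lethal compounds; 0% = DMSO yeast wells and 100% = medium wells without yeast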
TIM10 conf: TIM10 yeast growth inhibition, confirmed. AID 463215. 63% of 4,600 active. inhibition, % at 10 µM. S. cerevisiae tim10 strain growth, BacTiter-Glo luminescence, 24 h. shares compounds with TIM10 inh;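 active = inhibition of yeast growth at or above a set limit in either of two replicates at 10 µM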;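 also: this counterscreen used the strain with wild-type TIM10; 0% = yeast with DMSO and 100% = medium wells lacking yeast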
tim23-1 confirm: tim23-1 yeast growth inhibition, confirmed. shares compounds with tim23-1 inh. S. cerevisiae tim23-1 growth, BacTiter-Glo luminescence, 24 h. inhibition, % at 20 µM. 83% of 4,400 active;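 active = inhibition above about 39% in either of two replicate wells at 20 µM, limit read from the data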;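 also: temperature-sensitive tim23-1 mutant grown at 25 °C; 0% = DMSO wells with yeast and 100% = medium wells without yeast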
* = called active by the depositor.

For O=C(N/N=C/c1cccnc1)c1cc2ccccc2o1 the results were TIM10 inh 22, SKKanGAS inh -3, PfHsp90 yeast 2 9, tim23-1 inh 9, NLRP3 yeast inh 5 and tim10-1 inh 2.
`COc1cc(C2C=C(C34CC5CC(CC(C5)C3)C4)NC(=S)N2)cc(OC)c1OC` (configuration not stated) gave TIM10 inh 22, SKKanGAS inh 14, PfHsp90 yeast 2 -17, tim23-1 inh 4, NLRP3 yeast inh 14 and tim10-1 inh 26.
S=C(Nc1ccc2nsnc2c1)NC1CCCCC1 was read as TIM10 inh 54*, SKKanGAS inh 3, PfHsp90 yeast 2 -8, tim23-1 inh 53*, NLRP3 yeast inh 9, tim10-1 inh 53*, tim10-1 conf 33*, TIM10 conf 22 and tim23-1 confirm 57*.
c1csc(C2Nc3ccccc3-c3nc4ccccc4n32)c1 (configuration not stated) was read as TIM10 inh 22, SKKanGAS inh 3, PfHsp90 yeast 2 -15, tim23-1 inh 34, NLRP3 yeast inh 4 and tim10-1 inh 38.
`CCOc1ccc2c(c1)-c1c(ssc1=S)C(C)(C)N2` gave TIM10 inh 37, SKKanGAS inh -18, PfHsp90 yeast 2 -5, tim23-1 inh 52*, NLRP3 yeast inh 35, tim10-1 inh 48*, tim10-1 conf 40* and tim23-1 confirm 56*.
For C=CCNC(=O)N1CCc2[nH]c3ccc(F)cc3c2C1 the results were TIM10 inh 4, SKKanGAS inh -8, PfHsp90 yeast 2 -2, tim23-1 inh -3, NLRP3 yeast inh 13 and tim10-1 inh 10.
`O=C(/C=C\c1cccs1)c1c(O)ccc2ccc(=O)oc12` gave TIM10 inh 75*, SKKanGAS inh 13, PfHsp90 yeast 2 -25, tim23-1 inh 78*, NLRP3 yeast inh 47, tim10-1 inh 75*, tim10-1 conf 81*, TIM10 conf 75* and tim23-1 confirm 69*.
For COc1cccc(C(=O)NC(=S)Nc2ccccc2N2CCOCC2)c1 the results were TIM10 inh 39, SKKanGAS inh 39, PfHsp90 yeast 2 16, tim23-1 inh 53*, NLRP3 yeast inh 18, tim10-1 inh 44*, tim10-1 conf 30* and tim23-1 confirm 46*.
`O=C(N/N=C\c1ccc([N+](=O)[O-])o1)C1COc2ccccc2O1` (configuration not stated) gave TIM10 inh 31, SKKanGAS inh -6, PfHsp90 yeast 2 -25, tim23-1 inh 57*, NLRP3 yeast inh 16, tim10-1 inh 57*, tim10-1 conf 49* and tim23-1 confirm 42*.
N#Cc1ccccc1/C=N/Nc1nc(-c2ccccc2)c2cc(Br)ccc2n1 was read as TIM10 inh 34, SKKanGAS inh 0, PfHsp90 yeast 2 -2, tim23-1 inh 25, NLRP3 yeast inh 19 and tim10-1 inh 28.
For COc1ccc(-c2cc(C(=O)N3CCN(c4ccccc4F)CC3)c3ccccc3n2)c(OC)c1 the results were TIM10 inh 39, SKKanGAS inh 2, PfHsp90 yeast 2 104*, tim23-1 inh 57*, NLRP3 yeast inh 21, tim10-1 inh 54*, tim10-1 conf 58* and tim23-1 confirm 58*.
Cc1cc(C)c(S(=O)(=O)/N=C2\C=C(Nc3ccc(C(=O)O)cc3)C(=O)c3ccccc32)c(C)c1 was read as TIM10 inh 24, SKKanGAS inh 112*, PfHsp90 yeast 2 -8, tim23-1 inh 60*, NLRP3 yeast inh 28, tim10-1 inh 43*, tim10-1 conf 35* and tim23-1 confirm 63*.
For Cc1ccc(C(=O)ONc2ccc(N=O)cc2)cc1 the results were TIM10 inh 39, SKKanGAS inh -4, tim23-1 inh 71*, NLRP3 yeast inh 15, tim10-1 inh 58*, tim10-1 conf 49* and tim23-1 confirm 63*.
